In assay [1] the target is Cytochrome P450 3A7 (Homo sapiens) (UniProt P24462). Nature of the assay: Cytochrome P450 family 3 subfamily A member 7 (CYP3A7) small molecule antagonists: luciferase biochemical qHTS assay (AID 1963596). Further: nearly all actives have a fitted effect of over 40% in size. On activity change, negative = inhibition: on the % scale 0 is the no-effect control and ±100 the full control effect. The method, boiled down: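 Luminescence read-out (relative luminescence units) after 20 min with detection reagent, which stops the reaction. Enzyme, proluciferin substrate and compound preincubated 10 min, RT; NADPH regeneration system then started 1 h reaction. Ketoconazole as positive control.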
Chain of Cytochrome P450 3A7 (Homo sapiens) (P24462 whole entry, looked up): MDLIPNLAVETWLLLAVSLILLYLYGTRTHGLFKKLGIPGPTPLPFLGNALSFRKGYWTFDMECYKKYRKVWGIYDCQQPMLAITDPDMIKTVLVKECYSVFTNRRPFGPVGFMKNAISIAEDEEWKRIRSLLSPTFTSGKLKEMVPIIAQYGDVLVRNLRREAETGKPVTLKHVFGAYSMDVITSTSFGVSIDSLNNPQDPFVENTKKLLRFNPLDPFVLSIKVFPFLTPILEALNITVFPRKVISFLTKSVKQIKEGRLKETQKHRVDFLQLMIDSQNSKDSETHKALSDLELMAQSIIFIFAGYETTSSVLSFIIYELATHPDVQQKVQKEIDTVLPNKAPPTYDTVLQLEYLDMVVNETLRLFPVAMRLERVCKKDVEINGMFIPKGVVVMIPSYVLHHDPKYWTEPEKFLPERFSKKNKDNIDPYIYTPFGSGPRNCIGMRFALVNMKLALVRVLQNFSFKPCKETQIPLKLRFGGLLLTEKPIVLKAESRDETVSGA
A general note: qHTS replaces the single test concentration by a dilution series.

Assay [2] is described as follows: Viability qHTS for spleen associated tyrosine kinase inhibitor (SYKi) drug resistant MV4-11 cells (AID 1963824). Further: nearly all actives have a fitted effect of over 35% in size. The method, boiled down: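 SYK-inhibitor-resistant MV4-11 AML cells were seeded at 500 per well onto compound and cultured 72 hours (37 °C, 5% CO2). CellTiter-Glo was then added, and after 10 min at room temperature, luminescence gave viability.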
A short description of assay [3]: Cellular viability qHTS for adrenocortical cancer (ACC) cell line SW-13 (AID 1963989). Further: nearly all actives have a fitted effect of over 65% in size.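 On activity (max response): cells grown in serum-free medium with ITS supplement; on the % scale 0 is the no-effect control and ±100 the full control effect.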 The note with it: SW-13 ACC cells viability, CellTiter-Glo, 48 h; activity (max response): stronger effect = lower value. The method, boiled down:
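SW-13 cells in ITS-supplemented serum-free DMEM were plated overnight, then exposed for 48 h at 37C to compound titrations (up to 46 uM final). Viability was read by CellTiter-Glo luminescence; four-parameter logistic fits gave IC50 and efficacy.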

A short description of assay [4]: Cellular viability qHTS for adrenocortical cancer (ACC) cell line NCI-H295R (AID 1963990). Further: nearly all actives have a fitted effect of over 60% in size.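 On activity change, negative = viability loss: 0% = DMSO only wells and -100% = full killing with cytotoxic reference compound.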 The procedure, abridged:
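Luminescent ATP read-out (CellTiter-Glo, 20 min RT) after 48 h drug exposure of NCI-H295R cells; a titration up to 46 uM final. Data normalized to doxorubicin (100% inhibition) and DMSO (0%); 4-parameter fit gives IC50, max response.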

The values that follow come from PubChem BioAssay (NCATS).

“And” between values parts separate entries of the source, which are not always exact repeats. Equal entries are not always repeated. Results filed as inconclusive are left out. A number with no mark means an inactive call. The source made the active and inactive calls. The call rests on the fitted dose curve; in most records, active means well fitted curve in the direction sought with a large enough effect; inconclusive means small, poorly fitted or top-dose-only effect, or another doubt; inactive means no such curve, though single readings can be large; an effect the other way counts as inactive or inconclusive.
Potency means the concentration at half of the fitted maximal effect.

Regarding `CC(=O)N(CC(O)CO)c1c(I)c(C(=O)NCC(O)CO)c(I)c(C(=O)NCC(O)CO)c1I` (stereo unspecified), the Potency entry in assay [1], in assay [2] and in assay [4] was “inactive” in each case. Further, in assay [3], the activity (max response) was 11.9%.
Consider `OCc1cccnc1`, for which the Potency entry in assay [1] and in assay [2] was “inactive” each time. In addition, the activity (max response) in assay [3] was 0.385%.
With `Cc1ccc(Cl)c(OCC(O)CNC(C)(C)C)c1` (stereo unspecified), the Potency entry in assay [1], in assay [2] and in assay [4] was “inactive” in each case. In addition, the activity (max response) in assay [3] is 1.06%.
Consider `C[C@@H]1CCC[C@H](C)N1CCCC(O)(c1ccccc1)c1ccccn1` (stereo partly specified), for which the Potency entry in assay [1], in assay [2] and in assay [4] was “inactive” each time. The activity (max response) in assay [3] was -5.41%.
On to `CCOc1ccccc1C(N)=O`, for which the Potency result in assay [1] and in assay [4] was “inactive” in each case. Besides, the Potency in assay [2] is 9.44 µM (active). In addition, the activity (max response) in assay [3] was 2.11%.
On to `CC1(C)OC[C@@H](COC(=O)CCc2ccc(OC[C@@H](O)CNCCNC(=O)N3CCOCC3)cc2)O1`, for which the Potency entry in assay [1], in assay [2] and in assay [4] was “inactive” in each case. Besides, the activity (max response) in assay [3] is -0.309%.
For the compound `O=C(O)c1ccccc1Nc1cc(Cl)ccc1C(=O)O`, the Potency result in assay [1] and in assay [2] was “inactive” throughout. Further, in assay [3], the activity (max response) was -18.2%.
For `COc1cc2nc(-c3cc(F)ccc3O)nc(N[C@@H]3CNC[C@H]3C(C)(C)O)c2cc1OC`, the Potency result in assay [1] was “inactive”. Also, the Potency is 11.6 nM (active) and 5.3 nM (active) in assay [2]; 6.31 µM (active) in assay [3]; 6.31 µM (active) in assay [4].
Consider `c1ccc2c(CC3=NCCN3)cccc2c1`, for which the Potency entry in assay [1] and in assay [4] was “inactive” throughout. In assay [2], the Potency was 11.9 µM (active). Moreover, the activity (max response) in assay [3] was 1.1%.
Consider `COC(=O)c1ccc(NC(C)=O)cc1OC`, for which the Potency entry in assay [1], in assay [2] and in assay [4] was “inactive” throughout. For the same compound, the activity (max response) in assay [3] was -6.56%.
Take `Clc1ccccc1-c1nc(-c2ccncc2)no1`: the Potency result in assay [1] and in assay [4] was “inactive” in each case. In assay [2], the Potency is 11.9 µM (active). Further, the activity (max response) in assay [3] was -7.1%.
As for `CCN1CCc2nc(N)oc2CC1`, the Potency entry in assay [1] and in assay [2] was “inactive” in each case. The activity (max response) in assay [3] is 7.47%.
As for `CN1CCN(C2CCN(C(=O)Nc3cc(Oc4ccc(NC(=O)C5(C(=O)Nc6ccc(F)cc6)CC5)c(F)c4)ccn3)CC2)CC1`, the Potency entry in assay [1] was “inactive”. Besides, the Potency in assay [2] was 116 nM (active) and 132 nM (active); in assay [3], 28.2 µM (active); in assay [4], 25.1 µM (active).
Regarding `OC[C@@H](O)[C@H](O)[C@H](O)[C@@H](O)CO`, in assay [1], the Potency result is “inactive”. In assay [2], the Potency is 3.35 µM (active). Moreover, the activity (max response) in assay [3] is 1.26% and 9.11%.
For `CCCC(=O)O[C@]1(C(=O)CO)CC[C@H]2[C@@H]3CCC4=CC(=O)CC[C@]4(C)[C@H]3[C@@H](O)C[C@@]21C`, the Potency entry in assay [1], in assay [2] and in assay [4] was “inactive” throughout. Further, the activity (max response) in assay [3] is -3.14%.
For the compound `CNC(=O)Oc1ccc2c(c1)[C@]1(C)CCN(C)[C@@H]1N2C`, the Potency entry in assay [1], in assay [2] and in assay [4] was “inactive” each time. Moreover, the activity (max response) in assay [3] is 16.2%.
Consider `CN=C(N)NC(=O)Nc1c(C)cccc1C`, for which the Potency result in assay [1], in assay [2] and in assay [4] was “inactive” throughout. The activity (max response) in assay [3] is -3.82%.
Turning to `N[C@@H](COP(=O)(O)O)C(=O)O`, the Potency entry in assay [1] and in assay [2] was “inactive” throughout. Also, in assay [3], the activity (max response) is -3.07%.
Consider `O=C1c2c(O)cccc2Cc2cccc(O)c21`, for which the Potency result in assay [1], in assay [2] and in assay [4] was “inactive” throughout. For the same compound, in assay [3], the activity (max response) is 5.31%.
Consider `CCN1CCCC1=O`, for which the Potency result in assay [1], in assay [2] and in assay [4] was “inactive” in each case. The activity (max response) in assay [3] was 9.62%.
`CCCN(CCC)CCc1cccc2c1CC(=O)N2`: the Potency result in assay [1], in assay [2] and in assay [4] was “inactive” in each case. In assay [3], the activity (max response) was 8.18%.
As for `CCN(CC)CCN`, the Potency entry in assay [1], in assay [2] and in assay [4] was “inactive” in each case. Further, the activity (max response) in assay [3] was 6.69%.
As for `NC[C@H]1O[C@H](O[C@H]2[C@H](O[C@@H]3O[C@H](CO)[C@@H](O)[C@H]3O)C(O)[C@H](N)C[C@@H]2N)[C@H](N)[C@@H](O)[C@@H]1O` (stereo partly specified), the activity change, negative = inhibition in assay [1] is 16.1% [at 11.5 µM]. For the same compound, the viability, % of control in assay [2] is 95.3% [at 9.25 µM]. In addition, in assay [3], the activity (max response) was 8.3%. Besides, the activity change, negative = viability loss in assay [4] is 0.419% [at 9.17 µM].
For `CC(=O)Nc1ccc(CC(=O)O)cc1`, the Potency result in assay [1], in assay [2] and in assay [4] was “inactive” throughout. Also, in assay [3], the activity (max response) was 4.33%.
For `CCOc1ncc(F)c(=O)[nH]1`, the Potency entry in assay [1] and in assay [2] was “inactive” in each case. In assay [3], the activity (max response) was 18.7%.
In the case of `CC(C)(C)NC[C@H](O)COc1nsnc1N1CCOCC1`, the Potency result in assay [1], in assay [2] and in assay [4] was “inactive” throughout. Moreover, the activity (max response) in assay [3] is -5.85%.
Regarding `CCOC(=O)c1cccc(N)c1`, the Potency in assay [1] was 27.5 µM (active). The Potency result in assay [2] was “inactive”. The activity (max response) in assay [3] is -1.69%.
As for `Nc1nc(-c2ccccc2)c(Br)c(=O)[nH]1`, the Potency entry in assay [1], in assay [2] and in assay [4] was “inactive” throughout. For the same compound, in assay [3], the activity (max response) was 0.407%.
Regarding `CC(C)CCCC(C)CCCC(C)CCCCC(C)CCCC(C)CCCC(C)C` (stereo unspecified), the Potency entry in assay [1], in assay [2] and in assay [4] was “inactive” throughout. Further, in assay [3], the activity (max response) is 6.76%.
Consider `CCN(CC)CCNC(=O)c1ccc(NC(C)=O)cc1`, for which the Potency entry in assay [1], in assay [2] and in assay [4] was “inactive” in each case. Moreover, the activity (max response) in assay [3] is -7.72%.
`COc1ccc2c(c1)CCCC2=O`: the Potency entry in assay [1], in assay [2] and in assay [4] was “inactive” in each case. Further, the activity (max response) in assay [3] is 14.4%.
As for `C[C@@H](N)C(=O)O`, the Potency result in assay [1], in assay [2] and in assay [4] was “inactive” throughout. In addition, in assay [3], the activity (max response) is 1.67%.
Take `CCCCCCCC(=O)OCC(O)CO` (stereo unspecified): the Potency result in assay [1], in assay [2] and in assay [4] was “inactive” in each case. Besides, the activity (max response) in assay [3] is -7.07%.
Consider `CN(C)CC[C@@H](c1ccc(Cl)cc1)c1ccccn1`, for which the Potency result in assay [1], in assay [2] and in assay [4] was “inactive” in each case. In assay [3], the activity (max response) is 7.75%.
Regarding `C[N+]1(C)CCC(=C(c2ccccc2)c2ccccc2)CC1`, the Potency entry in assay [1] and in assay [2] was “inactive” each time. The activity (max response) in assay [3] was -4.49%.
As to `OCCCc1ccccc1`, the Potency result in assay [1], in assay [2] and in assay [4] was “inactive” throughout. Further, the activity (max response) in assay [3] was 4.32%.
